Assay [1] can be described thus: inhibitors of TNFa-induced NFkB p65 translocation, primary screen, imaging, HUVEC, MLSMR starter and 10KST1 sets (AID 438;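 active means inhibition above 20% together with a positive visual image hit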;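 further: compound added about 3h40 before a 20 min TNFalpha stimulation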;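 on inhibition: signal is the nuclear over cytoplasmic p65 intensity ratio per well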). To be noted: HUVEC TNFa-induced p65 nuclear translocation; cell count: measured here: nuclei count (cytotoxicity indicator), at 2.08 µM; inhibition: at 2 µM, stronger effect = higher value, 0% TNFa-plus-vehicle, 100% no-TNFa wells.
Assay [2] can be described thus: inhibitors of mutant huntingtin aggregation, primary screen, imaging, exon1htt(103Q)mCFP cells, high-content imaging (AID 483;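 active means visual image review flags a hit and inhibition of aggregation exceeds 20%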;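 further: compound exposure lasted 3 days before fixation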;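 on nuclei count: percent of the per-plate median nuclei count of sample wells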). The conditions noted are these: exon1htt(103Q)mCFP cell line, aggregate imaging, at 2 µM; inhibition of aggregation: stronger effect = higher value; nuclei count: measured here: cell count, toxicity.
The nature of assay [3]: inhibitors of E-selectin induction by TNFa, primary screen, imaging, HUVEC, immunofluorescence, MLSMR starter and 10KST1 sets (AID 487;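 active means visually confirmed hit in the image check and inhibition above 20%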;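 on inhibition: signal is fraction of cell area covered by stained E-selectin grains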;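 on nuclei count: 100% = median nuclei count of all wells on the same plate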). To be noted: HUVEC TNFalpha-induced E-selectin immunofluorescence imaging, at 2 µM; inhibition: stronger effect = higher value; nuclei count: measured here: cell number, toxicity.
The target in assay [4] is Voltage-gated potassium channel subunit beta-2 (Rattus norvegicus) (UniProt P62483). The assay is described as follows: KvBeta enzyme negative modulators, primary screen, biochemical, NADPH fluorescence (AID 622;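 active means fluorescence slope higher than the sample average by over 3 SD, cut at about -0.22 in these data, passing the limit was not always enough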;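 further: slope of raw intensity against log time taken from 70 to 1610 s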). To be noted: recombinant KvBeta, 4-cyanobenzaldehyde reduction, at 10 µM, stronger effect = higher value.
Chain of Voltage-gated potassium channel subunit beta-2 (Rattus norvegicus) (P62483 whole entry, looked up): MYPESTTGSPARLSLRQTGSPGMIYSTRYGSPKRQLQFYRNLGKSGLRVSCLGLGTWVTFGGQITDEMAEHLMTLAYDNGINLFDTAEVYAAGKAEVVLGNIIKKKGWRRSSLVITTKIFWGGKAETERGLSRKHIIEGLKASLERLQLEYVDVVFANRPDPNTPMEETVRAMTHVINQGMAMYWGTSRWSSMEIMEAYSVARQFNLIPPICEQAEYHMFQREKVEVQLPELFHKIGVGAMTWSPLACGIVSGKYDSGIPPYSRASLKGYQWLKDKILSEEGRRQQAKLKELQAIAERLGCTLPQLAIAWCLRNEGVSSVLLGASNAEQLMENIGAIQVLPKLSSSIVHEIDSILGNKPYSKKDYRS
Assay [5] has the same target. The assay is described as follows: KvBeta positive modulators, primary screen, biochemical, NADPH fluorescence (AID 623;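 active means NADPH fluorescence slope more negative than the mean of all samples by about 3 SD, 99.7% confidence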;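 further: fluorescence intensity change per second fitted from 20 to 320 s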). To be noted: Recombinant KvBeta, NADPH fluorescence decrease slope, 10 min; at 10 µM; stronger effect = lower value.
For assay [6], the target named is Alpha-2C adrenergic receptor (Homo sapiens) (UniProt P18825). The assay is described as follows: modulators of alpha2C/GIRK thallium flux, primary screen, cell-based, HEK293 alpha2C/GIRK1/2 (AID 624).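 Further: slope of fluorescence ratio to pre-addition baseline per second over 15 to 24 s.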 To be noted: thallium flux BTC fluorescence, at 10 µM, actives lie on both sides.
Chain of Alpha-2C adrenergic receptor (Homo sapiens) (P18825 whole entry, looked up): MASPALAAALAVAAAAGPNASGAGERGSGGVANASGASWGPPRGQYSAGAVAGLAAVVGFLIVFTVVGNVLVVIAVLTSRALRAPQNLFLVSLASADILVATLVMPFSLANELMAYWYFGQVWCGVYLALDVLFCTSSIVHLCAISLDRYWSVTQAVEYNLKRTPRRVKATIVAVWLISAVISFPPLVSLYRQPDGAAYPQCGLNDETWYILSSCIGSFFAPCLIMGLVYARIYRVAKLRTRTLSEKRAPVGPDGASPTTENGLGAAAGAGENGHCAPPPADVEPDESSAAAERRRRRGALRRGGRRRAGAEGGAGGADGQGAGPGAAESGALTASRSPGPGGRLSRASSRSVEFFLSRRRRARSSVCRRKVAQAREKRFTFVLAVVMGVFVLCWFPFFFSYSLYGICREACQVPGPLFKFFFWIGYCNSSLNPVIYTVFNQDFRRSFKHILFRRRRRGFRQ
The nature of assay [7]: inhibitors of Sendai virus-induced IRF3 signaling, primary screen, TLR/RLR signaling modifier project, cell-based, Sendai virus stimulus, luciferase, 10K MLSCN set (AID 602276;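 active means inhibition at or above 50% at 10 µM; inactive means inhibition below 50%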;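 further: firefly luciferase from ISG56 promoter only with Renilla not read in this screen; 0% = Sendai virus plus DMSO and 100% = medium plus DMSO without virus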). The conditions noted are these: HEK293 RL24 IRF3 luciferase reporter, at 10 µM, stronger effect = higher value.
The nature of assay [8]: inhibitors of poly I:C-induced TLR3 signaling, primary screen, cell-based, poly I:C stimulus, luciferase, 10K MLSCN set (AID 602277;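 active means inhibition of the reporter signal at or above 50%; inactive means inhibition below 50%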). To be noted: HEK293-TLR3 RL24 IRF3 luciferase reporter, at 10 µM, stronger effect = higher value.

Activity calls are given as the source filed them.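 How the source made its calls, unless noted: active means fluorescence slope after compound addition differing from the mean of all screened samples at 99.7% confidence, in either direction; inactive means the rest.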

In the case of `CCOC(=O)c1sc(N)c(C(=O)OCC)c1COC(=O)C1CC(=O)N(Cc2ccco2)C1` (centres undefined), in assay [1], the cell count was 780. Further, the inhibition in assay [1] is 2.9% (inactive); in assay [3], -33.4% (inactive); in assay [7] it was -20.6% (inactive); in assay [8], -13.3% (inactive). Besides, the inhibition of aggregation in assay [2] is -82.9% (inactive). The results for the nuclei count in assay [2] and in assay [3] were 104% and 116%, respectively. Further, in assay [4], the fluorescence slope was -0.526 (inactive). For the same compound, in assay [5], the NADPH fluorescence slope is -4.5e-05 (inactive). Also, the slope in assay [6] was 0.00648 (inactive).

`Cc1csc(NC(=O)c2ccco2)n1`: the cell count in assay [1] stood at 464. In addition, the inhibition was -3.3% (inactive) in assay [1], -72% (inactive) in assay [3], -20.1% (inactive) in assay [7] and -56.9% (inactive) in assay [8]. In addition, the inhibition of aggregation in assay [2] was -1.8% (inactive). Also, the nuclei count came to 109% in assay [2] and 131% in assay [3]. In addition, the fluorescence slope in assay [4] is -0.32 (inactive). Also, the NADPH fluorescence slope in assay [5] is -1.3e-06 (inactive). Moreover, the slope in assay [6] is 0.00701 (inactive).

Turning to `COc1ccccc1OCC(=O)NCC1CCCCC1`, the cell count in assay [1] worked out at 394. The inhibition in assay [1] is -28.2% (inactive); in assay [3], 28.4% (inactive); in assay [7], -1.17% (inactive); in assay [8], -7.1% (inactive). For the same compound, the inhibition of aggregation in assay [2] is 5.6% (inactive). For the same compound, the nuclei count in assay [2] turned out to be 108%; in assay [3], 102%. In addition, the fluorescence slope in assay [4] was -0.413 (inactive). Besides, in assay [5], the NADPH fluorescence slope was -2.9e-05 (inactive). For the same compound, in assay [6], the slope is 0.00305 (inactive).

In the case of `CN(C)/C=N/c1ncnc2c1cnn2-c1ccc(C(F)(F)F)cn1`, the cell count in assay [1] is 565. Also, the inhibition in assay [1] is -0.9% (inactive); in assay [3], 21% (inactive); in assay [7] it was -45.2% (inactive); in assay [8], -118% (inactive). Besides, the inhibition of aggregation in assay [2] was -3.8% (inactive). Moreover, the values for the nuclei count in assay [2] and in assay [3] were 110% and 114%, respectively. Also, in assay [4], the fluorescence slope was -0.583 (inactive). Further, the NADPH fluorescence slope in assay [5] was -4.6e-05 (inactive). In assay [6], the slope was 0.0102 (inactive).

On to `COc1ccc(C(N)=O)cc1N`, for which the cell count in assay [1] stood at 413. In addition, the inhibition in assay [1] is 2.5% (inactive); in assay [3], -40.2% (inactive); in assay [7] it was -5.97% (inactive); in assay [8] it was 8.78% (inactive). For the same compound, the inhibition of aggregation in assay [2] was -8.6% (inactive). Besides, the nuclei count in assay [2] worked out at 98.3%; in assay [3], 118%. In addition, the fluorescence slope in assay [4] was -0.45 (inactive). Also, the NADPH fluorescence slope in assay [5] was 2.7e-05 (inactive). In addition, the slope in assay [6] is 0.00578 (inactive).

As for `N#CCC(=O)N1CCn2c1nc1ccccc12`, the cell count in assay [1] was found to be 301. Besides, the inhibition in assay [1] is -3.4% (inactive); in assay [3], -16.4% (inactive); in assay [7] it was 11.2% (inactive); in assay [8], 24.2% (inactive). The inhibition of aggregation in assay [2] was -20.8% (inactive). Moreover, the nuclei count was determined as 94.4% in assay [2] and 101% in assay [3]. In addition, the fluorescence slope in assay [4] was -0.492 (inactive). Further, in assay [5], the NADPH fluorescence slope was -3.8e-05 (inactive). The slope in assay [6] was 0.00588 (inactive).

Take `COc1ccc(Oc2c(C)oc3cc(OC(=O)N4CCOCC4)ccc3c2=O)cc1`: in assay [1], the cell count was 770. Besides, the inhibition in assay [1] is -4.9% (inactive); in assay [3], -28.1% (inactive); in assay [7], 3.22% (inactive); in assay [8], -6.73% (inactive). Also, the inhibition of aggregation in assay [2] is 11.1% (inactive). The nuclei count in assay [2] came out at 95.2%; in assay [3] it was 112%. In addition, the fluorescence slope in assay [4] was -0.402 (inactive). Moreover, the NADPH fluorescence slope in assay [5] was 2.6e-05 (inactive). Also, the slope in assay [6] was 0.00567 (inactive).

`Cc1cc(=O)n(-c2ccc3ccccc3n2)[nH]1`: in assay [1], the cell count turned out to be 383. For the same compound, the inhibition was -0.7% (inactive) in assay [1], -37.6% (inactive) in assay [3], 17.4% (inactive) in assay [7] and 9.22% (inactive) in assay [8]. Moreover, in assay [2], the inhibition of aggregation is -7.3% (inactive). In addition, the results for the nuclei count in assay [2] and in assay [3] were 89.7% and 107%, respectively. Moreover, the fluorescence slope in assay [4] is -0.436 (inactive). Besides, the NADPH fluorescence slope in assay [5] was -5.1e-05 (inactive). The slope in assay [6] is 0.00622 (inactive).

On to `COc1ccccc1CNC(=O)C1CCCN(S(=O)(=O)c2cnc[nH]2)C1` (centres undefined), for which, in assay [1], the cell count was found to be 443. Also, the inhibition was 49.5% (active) in assay [1], -59.5% (inactive) in assay [3], -5.95% (inactive) in assay [7] and 0.0501% (inactive) in assay [8]. Also, the inhibition of aggregation in assay [2] was 27.9% (inactive). In addition, the nuclei count in assay [2] was 87.1%; in assay [3], 103%. For the same compound, in assay [4], the fluorescence slope is -0.558 (inactive). Also, the NADPH fluorescence slope in assay [5] was 7.1e-07 (inactive). Moreover, the slope in assay [6] is 0.00747 (inactive).

For the compound `CCOC(=O)N1CCN(c2c(NCC3CCN(Cc4cccc(C)c4)CC3)c(=O)c2=O)CC1`, the cell count in assay [1] was found to be 577. In addition, the inhibition in assay [1] is -2.7% (inactive); in assay [3], -67.1% (inactive); in assay [7], 5.85% (inactive); in assay [8] it was 23.9% (inactive). In addition, the inhibition of aggregation in assay [2] is 25.8% (inactive). For the same compound, the values for the nuclei count in assay [2] and in assay [3] were 104% and 129%, respectively. Besides, the fluorescence slope in assay [4] was -0.507 (inactive). For the same compound, the NADPH fluorescence slope in assay [5] was -2.1e-05 (inactive). For the same compound, the slope in assay [6] is 0.00653 (inactive).

Take `COc1ccc(N2CCN(C(=O)COc3ccc4ccccc4c3)CC2)cc1`: the cell count in assay [1] turned out to be 737. For the same compound, the inhibition in assay [1] was 7.3% (inactive); in assay [3] it was -29.6% (inactive); in assay [7], 4.32% (inactive); in assay [8] it was 10.9% (inactive). Moreover, the inhibition of aggregation in assay [2] was 7.5% (inactive). The results for the nuclei count in assay [2] and in assay [3] were 93.8% and 111%, respectively. Besides, the fluorescence slope in assay [4] is -0.468 (inactive). In addition, the NADPH fluorescence slope in assay [5] is -5.8e-05 (inactive). For the same compound, the slope in assay [6] was 0.00617 (inactive).

As to `CNC(=O)CSc1nnc(-c2cc3c(C)nn(-c4ccccc4)c3s2)n1C`, in assay [1], the cell count is 428. In addition, the inhibition was 4.3% (inactive) in assay [1], -35.6% (inactive) in assay [3], -6.24% (inactive) in assay [7] and -6.6% (inactive) in assay [8]. Also, the inhibition of aggregation in assay [2] was 2.8% (inactive). Further, the nuclei count was 74.6% in assay [2] and 118% in assay [3]. Besides, the fluorescence slope in assay [4] was -0.405 (inactive). In addition, the NADPH fluorescence slope in assay [5] was 4.5e-05 (inactive). Also, the slope in assay [6] was 0.00659 (inactive).

Consider `NCc1cccc(-n2cccn2)c1`, for which the cell count in assay [1] was 680. In addition, the inhibition is -8.9% (inactive) in assay [1], -25.7% (inactive) in assay [3], -6.32% (inactive) in assay [7] and 6.04% (inactive) in assay [8]. Further, the inhibition of aggregation in assay [2] is 1.2% (inactive). Further, the nuclei count in assay [2] was 96.4%; in assay [3] it was 115%. The fluorescence slope in assay [4] is -0.622 (inactive). The NADPH fluorescence slope in assay [5] was 4.5e-06 (inactive). The slope in assay [6] is 0.00555 (inactive).

In the case of `COc1cc(C(=O)N2CCN(c3cc(Cl)ccc3Cl)CC2)cc(OC)c1OC`, in assay [1], the cell count turned out to be 630. In addition, the inhibition in assay [1] is -6.1% (inactive); in assay [3], -62.3% (inactive); in assay [7], 12% (inactive); in assay [8], 78.9% (active). In addition, the inhibition of aggregation in assay [2] is 1% (inactive). Moreover, the figures for the nuclei count in assay [2] and in assay [3] were 34.1% and 98.9%, respectively. Moreover, the fluorescence slope in assay [4] was -0.425 (inactive). The NADPH fluorescence slope in assay [5] was -7.3e-05 (inactive). Besides, the slope in assay [6] is 0.00499 (inactive).

(Values after PubChem BioAssay.)
